These results are taken from PubChem BioAssay AID1992 (Sanford-Burnham Center for Chemical Genomics, 2009).

Screen size: about 50,000 compounds; about 350 (0.7%) were called active. Cut-off read from the data, not from the text of the source: active = inhibition above about 60%; inactive = the rest. This excerpt belongs to a sample that is enriched for actives.

The target of the test is Dual specificity protein phosphatase 3 (Homo sapiens) (UniProt P51452). Put plainly: human DUSP3 activity blockers – biochemical, colorimetric, HTS, primary screen (AID 1992). Particulars: recombinant VHR phosphatase, colorimetric substrate read-out; at 20 µM; stronger effect = higher value.
Chain of Dual specificity protein phosphatase 3 (Homo sapiens) (P51452 whole entry, looked up): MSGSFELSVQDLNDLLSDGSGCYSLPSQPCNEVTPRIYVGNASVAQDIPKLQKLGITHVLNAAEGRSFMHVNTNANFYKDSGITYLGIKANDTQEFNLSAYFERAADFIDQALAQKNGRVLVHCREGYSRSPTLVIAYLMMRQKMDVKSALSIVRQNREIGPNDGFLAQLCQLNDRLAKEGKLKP
Take `CC(C)(C)OC(=O)NC(Cc1c[nH]c2ccccc12)C(=O)N1CCOCC1` (configuration not stated): the inhibition (usually the drop in the measured response relative to a control, in per cent) was 4.4% (inactive). With `CC(C)CN1C(=O)/C(=C/c2cccc(Oc3ccccc3)c2)SC1=S` the figure was -0.1% (inactive); with `O=C(O)CCCCCN1C(=O)C(=O)/C(=C(/O)c2ccc(F)cc2)C1c1cccc([N+](=O)[O-])c1` (configuration not stated), 5% (inactive). With `COc1ccc(N2C(=O)C3C4C=CC(C4=C(C)C)C3C2=O)c([N+](=O)[O-])c1` (configuration not stated) the figure was 4.6% (inactive); with `C=C(C)COc1ccc2oc(-c3ccccc3)c(C(=O)O)c2c1`, -5.7% (inactive). Regarding `CCCOc1ccc(C(=O)Nc2ccc(N(CC)CC)cc2)cc1`, the inhibition was -10.9% (inactive).

On to `Cc1cc(Cl)ccc1NC1=CC(=O)CC(c2ccccc2)C1` (configuration not stated), for which the inhibition was -7.1% (inactive).

Regarding `COc1ccc(N2C(=O)C=CC2=O)c([N+](=O)[O-])c1`, the inhibition is 58.9% (active). In the case of `Cc1cc(C)c2nc3s/c(=C\c4ccc(N(C)C)cc4)c(=O)n3c2c1`, the inhibition was -22.7% (inactive).

Turning to `CC(C)c1ccc(NC(=O)CN(c2ccc(Oc3ccccc3)cc2)S(C)(=O)=O)cc1`, the inhibition is -26.4% (inactive). Take `COc1ccccc1/C=N/NC(=O)CCc1c(C)n[nH]c1C`: the inhibition is -1.8% (inactive). With `COC(=O)c1ccc(/C=N/Nc2nncc(-c3ccccc3)n2)cc1` the figure was -34% (inactive); with `COc1ccc(Nc2ncnc3ccc(Br)cc23)cc1`, 0.8% (inactive); with `Cc1ccc(C)c(NC(=O)CN(c2ccc(F)cc2)S(=O)(=O)c2ccccc2)c1`, -21.2% (inactive).

As to `CC(C)(C)c1ccc(/C=N/NC(=O)Cc2cccc3ccccc23)cc1`, the inhibition is -3.8% (inactive). The same measure for `Nc1ccc2nc(Sc3nc4ccc([N+](=O)[O-])cc4s3)sc2c1`: -10.9% (inactive); for `O=C(NCc1ccccn1)Nc1ccc(Cl)cc1`: 25.4% (inactive).

As for `CC1=C(C(=O)OCc2ccccc2)C(c2ccc(C(F)(F)F)cc2)CC(=O)N1` (configuration not stated), the inhibition is 8.1% (inactive). `Cc1c(N(C(=O)c2cccc(Cl)c2)C(C)C)c(=O)n(-c2ccccc2)n1C`: the inhibition was -7.9% (inactive). The same measure for `COc1ccc(N2C(=O)NC(=O)/C(=C/c3cccn3-c3ccc([N+](=O)[O-])cc3)C2=O)cc1`: -13.8% (inactive); for `CCOC(=O)c1c(NC(=O)c2ccc(OC)c(OC)c2)sc(C(=O)Nc2ccc(C)cc2C)c1C`: -18.8% (inactive); for `COc1ccc(N2C(=O)C3C(C2=O)C2C=CC3C23CC3)cc1` (configuration not stated): -13% (inactive). Take `COc1ccc(NC(=O)c2cccc(Cl)c2Cl)cc1OC`: the inhibition was 1.3% (inactive). The same measure for `O=C(Nc1ccccc1C(=O)O)c1ccc(NC(=O)c2cccs2)cc1`: -7.6% (inactive); for `CCC(=O)N(CCC1(c2ccc(F)cc2)CCOC(C)(C)C1)Cc1ccc(OC)c(OC)c1` (configuration not stated): -8.3% (inactive); for `Cc1ccc2c(N)c(C(=O)c3ccccc3)sc2n1`: -19.7% (inactive). With `COC(=O)c1cc(C(=O)Nc2ncccc2C)cc([N+](=O)[O-])c1` the figure was 7.6% (inactive). For the compound `COc1ccc(C(=O)Nc2ccc3oc(-c4cc(Cl)c(OC)c(Cl)c4)nc3c2)cc1OC`, the inhibition was 45.4% (inactive). For the compound `Oc1ccc(Br)cc1/C=N/Nc1ccccn1`, the inhibition is -11% (inactive).

Turning to `CC1=C(C(=O)c2ccccc2)C(c2ccc([N+](=O)[O-])cc2)NC(=O)N1` (configuration not stated), the inhibition was -1.5% (inactive). With `O=C1C=CC(=O)N1Nc1c(Cl)cc(Cl)cc1Cl` the figure was 102% (active); with `CCOC(=O)Cc1csc(NC(=O)COc2cc(C)ccc2C(C)(C)C)n1`, 5.7% (inactive). With `CCN(CC)C(=O)CSc1nc(O)c(Cc2ccccc2)c(=O)n1-c1ccc(OC)cc1` the figure was 26.5% (inactive); with `O=C(/C=C\Nc1ccccn1)c1ccc2c(c1)OCO2`, -7.8% (inactive); with `CC(C)c1ccc(C(=O)NC2CC2)cc1`, 0% (inactive).

With `Cn1/c(=N/N=C/c2cc(Br)ccc2O)sc2ccccc21`, the inhibition is 114% (active). With `O=C1C(=O)N(Cc2ccccc2)C2C=CC=CC12` (configuration not stated), the inhibition is 7.6% (inactive). Consider `CCOC(=O)c1c(NC(=O)c2cc(OC)c(OC)c(OC)c2)sc(C(N)=O)c1C`, for which the inhibition was 1.3% (inactive). As to `O=C1/C(=C/c2ccc(-c3ccc(Cl)cc3C(=O)O)o2)Sc2ccccc21`, the inhibition is 15.2% (inactive). With `O=C(Nc1cccc(Br)c1)C(=O)NC1CCCC1` the figure was -18.7% (inactive). Turning to `Cc1ccc(C2=C/C(=C\c3cccnc3)C(=O)O2)cc1`, the inhibition is 14.8% (inactive). For `CCOC(=O)c1c(NC(=O)c2ccccc2C)sc(C(=O)Nc2ccccc2OC)c1C`, the inhibition is -2.4% (inactive). With `COc1cccc(OCCOc2cccc(/C=C3/SC(=S)N(Cc4ccccc4)C3=O)c2)c1` the figure was 112% (active); with `O=C1N/C(=N\N=C\c2ccccc2O)SC1Cc1cccc(C(F)(F)F)c1` (configuration not stated), -19.6% (inactive). For `COc1ccc(C2C(C(=O)/C=C/c3ccccc3)=C(O)C(=O)N2CCCCCC(=O)O)c(OC)c1` (configuration not stated), the inhibition was 29.2% (inactive). For the compound `Cc1c(C#N)sc2nc(-c3ccccc3)nc(/N=C/N(C)C)c12`, the inhibition was -22.8% (inactive). The same measure for `O=C(NCCCn1ccnc1)c1ccccc1[N+](=O)[O-]`: 5.9% (inactive); for `O=C(NCCN1CCOCC1)c1cc2nc(-c3ccc([N+](=O)[O-])cc3)cc(C(F)(F)F)n2n1`: -23.4% (inactive); for `C/C(=C\C(=O)c1ccc(Br)cc1)Nc1ccccc1F`: 4.7% (inactive). For the compound `C=CCN1C(=O)/C(=C\c2cccn2-c2cccc([N+](=O)[O-])c2)C(=O)NC1=S`, the inhibition was 85.9% (active). In the case of `Fc1cnc(NN=Cc2cccs2)nc1N1CCOCC1`, the inhibition was -10.8% (inactive).

As to `CC1CCCC(C)C1NC1=C(Cl)C(=O)c2ccccc2C1=O` (configuration not stated), the inhibition was -2.5% (inactive). Turning to `O=C(c1nn2c(c1Cl)NC(c1ccc(F)cc1)CC2C(F)(F)F)N1CCN(Cc2ccccc2)CC1` (configuration not stated), the inhibition was -2.9% (inactive).

For `CCCOC(=O)c1ccc(NC(=O)c2ccc(OCc3ccccc3)cc2)cc1`, the inhibition was 109% (active). With `N#C/C(=C\c1cn(CC(=O)Nc2ccccc2)c2ccccc12)C(=O)Nc1ccc(F)cc1`, the inhibition is 23.2% (inactive). With `O=C1c2cccc3cc(Br)cc(c23)C(=O)N1Nc1ccccc1`, the inhibition is -21.6% (inactive). With `NC(=O)C1CCN(S(=O)(=O)c2ccc3ccccc3c2)CC1` the figure was -3.8% (inactive). With `COc1ccc(N/C(C)=C/C(=O)c2ccc(F)cc2)cc1` the figure was -8.4% (inactive); with `CCOC(=O)c1c(NC(=O)C23CC4CC(CC(C4)C2)C3)sc(C(=O)Nc2ccccc2OC)c1C`, 120% (active).

For `COc1ccc(NC(=O)/C=C/c2cccc([N+](=O)[O-])c2)cc1`, the inhibition was -2.5% (inactive).

On to `Cc1cc(C)c(NS(=O)(=O)c2ccc3ccccc3c2)c(C)c1`, for which the inhibition was -0.6% (inactive).

Take `Cc1ccc(S(=O)(=O)NCCNS(C)(=O)=O)cc1[N+](=O)[O-]`: the inhibition is -9.6% (inactive).

For `COc1cc(NC(=O)c2ccc(-c3ccc([N+](=O)[O-])cc3C)o2)ccc1NC(=O)c1ccco1`, the inhibition is -3.8% (inactive). The same measure for `O=C1NC(=S)N(c2ccc(Cl)cc2)C(=O)/C1=C/c1ccc(-c2ccccc2C(=O)O)o1`: 95.3% (active). With `CCOC(=O)C1=C(C)N=c2s/c(=C\c3cc(OC)c(O)c(OC)c3)c(=O)n2C1c1ccccc1` (configuration not stated), the inhibition is 35.5% (inactive).

`COc1ccc(C2CC(c3ccccc3)=NN2c2ccccc2OC)cc1` (configuration not stated): the inhibition is 8.3% (inactive). The same measure for `Cc1ccc(-c2ccc(/C=C3\Sc4ccccc4C3=O)o2)c([N+](=O)[O-])c1`: -37.5% (inactive); for `CC(C)(C)c1cc(Br)ccc1OCC(=O)Nc1ccccc1[N+](=O)[O-]`: -0.7% (inactive). With `COc1cc(C(=O)Nc2cccc3nsnc23)cc(OC)c1OC` the figure was -4.9% (inactive); with `CC(=O)Nc1ccc(N2C(=O)C3C4C=CC(CC4)C3C2=O)cc1` (configuration not stated), -14% (inactive); with `O=C(O)CCN1C(=O)/C(=C/c2ccc(-c3cc(Cl)ccc3Cl)o2)SC1=S`, 73% (active). As to `CCN(C=NC1=NN(c2ccccc2)CC1)CC`, the inhibition was 2.7% (inactive).

`Cc1ccc(-c2cc(C(=O)N3CC(C)CC(C)C3)c3ccccc3n2)cc1C` (configuration not stated): the inhibition was 30.2% (inactive). Turning to `C#CCn1cc(/C=C(/C#N)C(=O)Nc2ccc(Cl)cc2)c2ccccc21`, the inhibition was -3.6% (inactive). The same measure for `O=C1N/C(=N/N=C/c2ccc3c(c2)OCO3)SC1c1ccccc1` (configuration not stated): -3.2% (inactive). On to `COC(=O)Nc1ccc(S(=O)(=O)N2CCN(c3ccccc3OC)CC2)cc1`, for which the inhibition was -59.1% (inactive). As to `COc1ccc(OC)c(/C=C/C(=O)Nc2ccc(N(C)C)cc2)c1`, the inhibition was -29.5% (inactive).

As for `Cc1ccc(S(=O)(=O)N(Cc2ccccc2)c2ccccc2C(=O)NC2CCCC2)cc1`, the inhibition was -20.6% (inactive). As to `Cc1cc(/C=C2/NC(=O)NC2=O)c(C)n1-c1ccc(Cl)cc1`, the inhibition is -8.6% (inactive). With `O=C(Nc1cc(C(F)(F)F)cc(C(F)(F)F)c1)c1ccco1` the figure was -7.4% (inactive). The same measure for `O=C1NC(=O)C(=Cc2cccc(OCc3ccccc3)c2)C(=O)N1`: -24.8% (inactive); for `Cc1nc2cc(S(N)(=O)=O)ccc2n1-c1ccccc1`: 0.2% (inactive). The same measure for `O=C(Nc1c(Cl)cccc1Cl)c1ccc(Cl)c(Cl)c1`: -2% (inactive). Turning to `O=C(O)CCC(=O)Nc1cc(Cl)cc(Cl)c1`, the inhibition was 11.1% (inactive). For `CCOc1cccc2c1NC(C)(C)C(=S)C2=C1SC(C(=O)OC)=C(C(=O)OC)S1`, the inhibition was -4.6% (inactive).

Take `Cc1ccccc1NCC(=O)N/N=C\c1cc([N+](=O)[O-])cc(Br)c1O`: the inhibition is 31.8% (inactive). With `c1ccc(-c2nnc(SC3CCCC3)nc2-c2ccccc2)cc1` the figure was -9.1% (inactive); with `O=C(NCc1ccccc1)c1ccc(CN2CCN(c3ccccc3)CC2)cc1`, 5.6% (inactive). In the case of `O=C(CSc1ccccc1C(=O)O)c1ccc(-c2ccccc2)cc1`, the inhibition is 2.1% (inactive). As to `Cc1cc2c(cc1C)-c1nc3ccccc3c(=O)n1C(C)(C)C2`, the inhibition was -9.1% (inactive). As to `CCOC(=O)c1c(NC(=O)Cc2ccc(Cl)cc2)sc(C(=O)Nc2cccc(OC)c2)c1C`, the inhibition is -1.7% (inactive).

With `COc1ccccc1OCCOc1ccc(/C=N/n2cnnc2)cc1`, the inhibition was 14.5% (inactive).
